# ALOX12 inh = Primary qHTS assay for inhibitors of human arachidonate 12S-lipoxygenase (ALOX12): Round 2; Polyunsaturated fatty acid lipoxygenase ALOX12 (Homo sapiens), P18054; purified 12hLO, xylenol orange hydroperoxide absorbance; Potency, µM (highest dose often 108 µM), inactives show at the top dose activity change, negative = inhibition, hits mostly inhibitors; hit rate 1.1% among 580,000; AID 1671190, 2021
#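 Purified human 12hLO at 150 nM in 25 mM Hepes, 0.01% Triton X-100, pH 7.0, preincubated 15 min at room temperature with compound. Reaction started with 40 uM arachidonic acid, 30 min at room temperature. Hydroperoxide measured by Fe-xylenol orange, 573/405 nm absorbance ratio.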
# Gal4-VP16 FLuc = VP16 counterscreen qHTS for inhibitors of ROR gamma transcriptional activity | Drosophila S2 Gal4-VP16 UAS-luciferase, luminescence, 20 h | Potency, µM (series often up to 53.6 µM), without a hit: at the highest dose activity, negative = inhibition, most hits filed as inhibitors | hit rate 3.5% among 310,000 | AID 2546, 2010;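 note: Gal4-VP16 expression switched on by copper sulfate through the metallothionein promoter; nearly all actives have a fitted effect of over 50% in size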
# DT40 TDP1 no CPT = qHTS for Inhibitors of human tyrosyl-DNA phosphodiesterase 1 (TDP1): qHTS in cells in absence of CPT. hit rate 15% among 420,000. Potency, µM (titrated, usually from 46.2 µM), inactives show at the top dose activity change, negative = growth inhibition, hits mostly inhibitors. DT40 Tdp1-/- hTDP1 cells, no CPT, ATP luminescence, 48 h; note: nearly all actives have a fitted effect of over 55% in size
#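 Growth of hTDP1-complemented DT40 Tdp1-knockout cells is measured by ATP luminescence after at least 48 hr compound exposure at 37 °C, with DMSO substituting for the 20 nM CPT used in the parallel screen.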
# ELG1 repair inh = qHTS screen for small molecules that inhibit ELG1-dependent DNA repair in human embryonic kidney (HEK293T) cells expressing luciferase-tagged ELG1; HEK293T ELG1-luciferase reporter, luminescence, 16 h; DNA damage induced by 5-fluorouridine; Potency, µM (doses to about 46.1 µM), for inactives: at the highest dose activity change, negative = inhibition, most hits filed as inhibitors; hit rate 2.3% among 330,000; AID 504467, 2011; note: nearly all actives have a fitted effect of over 55% in size
#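 Overnight (16 hr) co-exposure of 2,000 cells/well to 5-fluorouridine and compound at 37 °C preceded detection. Luciferase was quantified via ONE-Glo luminescence; loss of signal denotes inhibition.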
# RORgamma inh = qHTS for inhibitors of ROR gamma transcriptional activity | Drosophila S2 Gal4-RORgamma UAS-luciferase reporter, 20 h | Potency, µM (top dose mostly 53.6 µM), without a hit: at the top dose activity change, negative = inhibition, hits mostly inhibitors | hit rate 5.4% among 310,000 | AID 2551, 2010; note: nearly all actives have a fitted effect of over 60% in size
# Target sequence (P51450 whole entry, looked up, the tested form may be a part): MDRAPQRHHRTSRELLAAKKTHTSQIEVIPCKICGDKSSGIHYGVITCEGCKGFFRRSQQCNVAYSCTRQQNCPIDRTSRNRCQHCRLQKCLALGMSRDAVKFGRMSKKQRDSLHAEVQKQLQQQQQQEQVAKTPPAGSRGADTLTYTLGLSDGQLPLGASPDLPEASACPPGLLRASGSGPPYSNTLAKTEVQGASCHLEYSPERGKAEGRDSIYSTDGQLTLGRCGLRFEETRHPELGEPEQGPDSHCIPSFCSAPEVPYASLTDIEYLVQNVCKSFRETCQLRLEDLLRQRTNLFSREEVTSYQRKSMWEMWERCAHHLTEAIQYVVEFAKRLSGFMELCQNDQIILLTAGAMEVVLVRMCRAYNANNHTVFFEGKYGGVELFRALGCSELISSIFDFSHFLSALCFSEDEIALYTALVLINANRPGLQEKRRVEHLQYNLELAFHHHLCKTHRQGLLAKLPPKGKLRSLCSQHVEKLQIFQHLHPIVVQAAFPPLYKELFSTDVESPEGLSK
#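 Compounds are pin-transferred onto Drosophila Schneider cells expressing a copper-inducible Gal4–ROR gamma transactivation domain fusion. After 1 hr, copper sulfate is added to 700 uM final; luciferase is read 20 hr later.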
# TDP1 cell CPT = qHTS for Inhibitors of human tyrosyl-DNA phosphodiesterase 1 (TDP1): qHTS in cells in presence of CPT. hit rate 12% among 420,000. AID 686979, 2013. chicken DT40 Tdp1-/-;hTDP1 cells + 20 nM CPT, ATP luminescence, 48 h. Potency, µM (series often up to 46.2 µM), without a hit: top-dose activity change, negative = growth inhibition, usual class: inhibitors; note: nearly all actives have a fitted effect of over 55% in size
#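 Cell growth measured by CellTiter-Glo luminescence after a minimum 48 h, 37 C compound exposure with 20 nM CPT in Tdp1-knockout DT40 cells stably expressing hTDP1, seeded 400/well; qHTS titration format.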
# ELG1 FLuc counter = qHTS screen for small molecules that inhibit ELG1-dependent DNA repair: Hit Confirmation in Cell-Based Luciferin Assay. shares compounds with ELG1 repair inh. cell-free firefly luciferase luminescence counter-screen, ViewLux. Potency, µM (titrated, usually from 46.1 µM), for inactives: at the highest dose activity change, negative = inhibition, most hits filed as inhibitors. hit rate 3% among 350. AID 624247, 2012
# ELG1 Luc conf = HTS assay for small molecules that inhibit ELG1-dependent DNA repair in human embryonic kidney (HEK293T) cells expressing luciferase-tagged ELG1: Hit Confirmation | HEK293T ELG1-luciferase levels, luminescence; cells co-treated with 5-fluorouridine | hit rate 68% among 670 | Potency, µM (doses to about 46.1 µM), for the others: at the top dose activity change, negative = inhibition, actives largely listed as inhibitors | AID 624248, 2012 | shares compounds with ELG1 repair inh; note: nearly all actives have a fitted effect of over 55% in size
# ELG1-Luc MMS = MMS-stimulated human ELG1 repair inhibition, confirmed; hit rate 53% among 670; Potency, µM (top dose mostly 46.1 µM), without a hit: top-dose activity change, negative = inhibition, most hits filed as inhibitors; AID 624249; HEK293T luciferase-tagged ELG1 level, MMS stimulated; shares compounds with ELG1 repair inh; note: nearly all actives have a fitted effect of over 60% in size
# ELG1 5FU viab = qHTS screen for small molecules that inhibit ELG1-dependent DNA repair: Hit Confirmation with 5FU Viability; shares compounds with ELG1 repair inh; cell viability with 5-FU, ELG1-dependent repair; Potency, µM (top dose mostly 46.1 µM), inactives show at the highest dose activity change, negative = viability loss, most hits filed as cytotoxic; 670 tested, under 10 active;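 note: ELG1-luc HEK293T cells cotreated with 5-fluorouridine at 10 µM final; viability measured 16 h after compound addition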
# ELG1 MMS viab = qHTS screen for small molecules that inhibit ELG1-dependent DNA repair: Hit Confirmation with MMS Viability; Potency, µM (titrated, usually from 46.1 µM), for the others: at the top dose activity change, negative = viability loss, most hits filed as cytotoxic; shares compounds with ELG1 repair inh; Cell viability with MMS, ELG1-dependent DNA repair; hit rate 33% among 670;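 note: ELG1-luc HEK293T cells co-treated with 10 µM MMS; viability read 16 h after compound addition; nearly all actives have a fitted effect of over 60% in size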
# ELG1 unstim viab = qHTS screen for small molecules that inhibit ELG1-dependent DNA repair: Hit Confirmation with Unstimulated Viability Assay; hit rate 8% among 900; Potency, µM (highest dose often 45.9 µM), inactives show at the highest dose activity change, negative = loss of viability, most hits filed as cytotoxic; shares compounds with ELG1 repair inh; AID 624252, 2012; cell viability counter-screen, unstimulated, luminescence;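 note: compound exposure lasted 16 hours before reading; nearly all actives have a fitted effect of over 55% in size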
# FLuc enzyme = qHTS screen for small molecules that inhibit ELG1-dependent DNA repair: Hit Confirmation in Biochemical Luciferin Assay. shares compounds with ELG1 repair inh. hit rate 10% among 350. purified firefly luciferase, luminescence counter-screen. Potency, µM (series often up to 57.5 µM), for inactives: at the highest dose activity, negative = inhibition, usual class: inhibitors
# The depositor's hits bear a star; ? = inconclusive; . = no result given; [ ] = remark or other dose. In the library only some 15% were active in any assay of this set; here they are far more common. Calls come from the whole dose curve; as a rule, active = well fitted curve in the direction sought with a large enough effect; inconclusive = small, poorly fitted or top-dose-only effect, or another doubt; inactive = no such curve, though single readings can be large; an effect the other way counts as inactive or inconclusive. % is set by controls: 0 for no effect and ±100 for the full control effect; potency is the fitted concentration of half-maximal effect.
SMILES,ALOX12 inh,Gal4-VP16 FLuc,DT40 TDP1 no CPT,ELG1 repair inh,RORgamma inh,TDP1 cell CPT,ELG1 Luc conf,ELG1-Luc MMS,ELG1 5FU viab,ELG1 MMS viab,ELG1 unstim viab,others
COc1ccc(CCNC(=O)CCc2c(C)nc3cc(-c4ccc(Cl)cc4)nn3c2C)c(OC)c1,-18.6%,.,?,.,.,?,.,.,.,.,.,
OCCN1CCN(c2ncnc3ccc(Br)cc23)CC1,0.0%,-3.9%,4.11µM*,2.06µM*,7.5%,-89.4%,?,?,-2.3%,4.9%,4.1%,
COc1cc(-c2noc(C)c2/C=C/c2cccc([N+](=O)[O-])c2)cc(OC)c1OC,?,-9.2%,1.64µM*,2.59µM*,?,1.3µM*,1.99µM*,7.05µM*,?,?,?,
COc1ccc(-c2[nH]ncc2CN2CCCN(S(=O)(=O)c3ccccc3)CCC(=O)NCC2)cc1,-4.5%,.,.,.,.,.,.,.,.,.,.,
COc1cc2nc(NCC3CCCO3)n3nc(-c4cccnc4)nc3c2cc1OC (stereo not drawn),11.4%,5.8%,20.6µM*,2.31µM*,0.3%,9.2µM*,3.97µM*,17.7µM*,?,5.2%,-11.5%,
CCCCc1nn(CC(=O)NCc2nc3c(s2)CCCC3)c(=O)n1CC,44.1%,.,.,.,.,.,.,.,.,.,.,
Cn1c(=O)c2c(ncn2CC(O)COc2ccc(C(C)(C)C)cc2)n(C)c1=O (stereo not drawn),-9.5%,.,.,.,.,.,.,.,.,.,.,
Cc1ccc(NC(=O)C(CC(C)C)N2Cc3ccccc3C2=O)cc1F (stereo not drawn),3.6%,.,-2.0%,.,.,-16.2%,.,.,.,.,.,
CCOC(=O)c1c(NC(=O)c2ccc(OC)cc2)sc2c1CCCCC2,-25.5%,.,-27.6%,.,.,-18.0%,.,.,.,.,.,
COc1ccc(NC(=O)Cc2c(C)n(C(=O)c3ccc(Cl)cc3)c3ccc(OC)cc23)cc1,-23.5%,-17.1%,-28.7%,2.59µM*,?,-10.3%,17.7µM*,15.2%,?,-3.5%,-2.5%,ELG1 FLuc counter=21.6%;FLuc enzyme=1.9%
Cc1c(C(C)C)c(=O)n(-c2ccc(S(=O)(=O)NCc3ccccc3)cc2)n1C,-17.0%,7.94µM*,8.2µM*,1.46µM*,?,?,?,1.25µM*,-5.2%,1.25µM*,?,
CCCn1c(C)c(CC(=O)N[C@@H](C)C(N)=O)c2c1CC(C)(C)CC2=O,5.2%,.,.,.,.,.,.,.,.,.,.,
COc1ccc(OCCN2CCN(C(=O)c3ccc(OC)cc3)CC2)cc1,-8.9%,-7.9%,-23.5%,3.26µM*,4.0%,-3.9%,?,7.05µM*,-3.6%,7.91µM*,-22.1%,
Cc1c(C(C)C)c(=O)n(-c2ccc(S(=O)(=O)NC3CCCCC3)cc2)n1C,-4.4%,11.2µM*,5.17µM*,2.06µM*,?,5.8µM*,?,2.23µM*,-12.1%,2.5µM*,?,
ICC[n+]1csc2ccccc21,.,.,?,.,.,?,.,.,.,.,-1.2%,
COc1ccc(N2CCN(c3cc(=O)n(Cc4ccc(F)cc4)c(=O)[nH]3)CC2)cc1,-15.9%,2.5%,?,-12.0%,?,?,.,.,.,.,.,
COc1ccc(CCN2C(=O)c3cccc4c(C(=O)N5CCCCC5)ccc(c34)C2=O)cc1OC,-7.8%,-23.1%,?,3.66µM*,8.0%,16.4µM*,7.91µM*,7.91µM*,?,11.2µM*,14.1µM*,
COc1ccc(N2CCCn3c2nc2c3c(=O)n(CCc3ccccc3)c(=O)n2C)cc1,0.0%,-10.4%,14.6µM*,4.11µM*,-18.7%,?,17.7µM*,15.8µM*,?,-6.1%,-19.8%,
COc1ccccc1NC(=O)c1oc2ccccc2c1NC(=O)C1CC1,0.0%,-6.9%,?,2.7%,-25.6%,?,.,.,.,.,.,
N#CC1=C(N)Oc2cc3c(cc2C1c1ccc(Cl)cc1)OCO3 (stereo not drawn),?,4.3%,?,?,-35.0%,?,.,.,.,.,.,
